Compound activity: PubChem, National Center for Advancing Translational Sciences (NCATS)
Many of the other results were omitted from the sample, so hits are more common in it than they were.
PKM2 inh: inhibitors of human pyruvate kinase M2 | purified PKM2, ATP generation, Kinase-Glo luminescence | Potency, µM (top dose mostly 57.5 µM), most hits filed as inhibitors | actives 0.058% (n = 260,000); active = well fitted inhibition curve with a large enough effect; note: nearly all actives have a fitted effect of over 60% in size
Target sequence (P14618 whole entry, looked up): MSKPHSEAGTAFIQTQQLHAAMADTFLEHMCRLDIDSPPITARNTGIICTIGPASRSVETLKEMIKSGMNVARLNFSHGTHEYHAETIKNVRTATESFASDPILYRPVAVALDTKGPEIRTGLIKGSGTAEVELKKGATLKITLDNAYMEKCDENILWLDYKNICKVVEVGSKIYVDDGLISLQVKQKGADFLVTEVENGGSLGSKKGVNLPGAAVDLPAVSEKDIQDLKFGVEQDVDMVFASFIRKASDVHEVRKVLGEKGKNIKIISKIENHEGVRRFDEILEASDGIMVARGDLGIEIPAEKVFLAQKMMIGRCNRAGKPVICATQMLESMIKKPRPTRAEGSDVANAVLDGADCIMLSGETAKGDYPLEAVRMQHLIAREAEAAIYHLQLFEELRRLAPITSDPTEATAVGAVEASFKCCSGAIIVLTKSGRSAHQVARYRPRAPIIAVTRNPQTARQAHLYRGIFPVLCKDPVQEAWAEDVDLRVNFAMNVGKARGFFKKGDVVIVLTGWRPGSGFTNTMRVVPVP
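Coupled luciferase luminescence (Kinase-Glo) detects ATP generated from 0.1 mM ADP and 0.5 mM PEP in imidazole buffer pH 7.2 with KCl, MgCl2; 1 h at room temperature. Enzyme at intermediate activity; normalized to uninhibited and no-enzyme controls.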
Hits are given with their value; - = inactive.

SMILES	PKM2 inh
COc1ccc(-c2ccc(=O)n(CC(=O)Nc3cccc(O)c3)n2)cc1OC	-
c1ccc(C2=NNC(=NC3CC3)SC2)cc1	14µM
CCN=C1S/C(=C\c2cc(Br)c(O)c(OC)c2)C(=O)N1CC	-
COc1ccc(/C(N)=N/OC(=O)c2ccco2)cc1	18µM
O=C(OCc1ccc(Cl)cc1Cl)c1cccnc1Cl	-
N#CCc1nn2c3c(cnc2c1C#N)C(=O)CCC3	-
Cc1ccc(C)c(CSc2ccc3nnc(-c4ccccn4)n3n2)c1	-
CCS(=O)(=O)N1Cc2ccccc2CC1C(=O)Nc1nnc(SCc2ccc(F)cc2)s1 (stereo not given)	-
Cn1c(NCc2c[nH]c3ccccc23)nc2ccccc21	-
COc1ccccc1CNC(=O)C1CCN(S(=O)(=O)c2ccc3c(c2)OCCCO3)CC1	-
c1cc(-c2nnc(-c3ccncc3)o2)ccn1	-
c1ccc(-c2nc(-c3ccco3)cs2)nc1	-
O=Cc1s/c(=N\S(=O)(=O)c2ccccc2)n(CCCCl)c1Cl	-
Cc1ccc(CNC(=O)CCC2CCCN(C(=O)c3ccc4c(c3)OCO4)C2)o1 (stereo not given)	-
COc1ccc(S(=O)(=O)N2CCN(C(=O)c3cccs3)CC2)cc1	-
COCCCNC(=S)N1CCN(S(=O)(=O)c2ccc(OC)cc2)CC1	-
O=C(CSc1nc2ncccc2[nH]1)NCCc1ccccc1	-
Cc1cccc(NC(=S)N(CCN2CCOCC2)Cc2cc3cc4c(cc3[nH]c2=O)OCCO4)c1	-
CC1C/C(=C/c2ccccn2)C(=O)/C(=C/c2ccccn2)C1 (stereo not given)	-
COc1ccc2nc(NC(=O)CCNC(=O)c3ccccc3Cl)sc2c1	-
COc1cc(/C=C/C(=O)CC(=O)/C=C/c2ccc(O)c(OC)c2)ccc1O	-
COc1ccc(S(=O)(=O)NCc2c(-c3ccccc3)noc2C)c(OC)c1	-
O=C(N/N=C\c1ccc(-c2ccc([N+](=O)[O-])cc2)o1)C1COc2ccccc2O1 (stereo not given)	-
Cn1cccc1/C=N/N1CCN(Cc2cccc3ccccc23)CC1	-
O=[N+]([O-])c1ccc(Sc2nnnn2-c2ccccc2)nc1	-
SMILES	PKM2 inh
c1ccc(-c2noc(-c3ccncc3)n2)nc1	14µM
CCc1cccc(C)c1N=Cc1c(O)c2ccccc2oc1=O	-
Cc1ccc(C)c(S(=O)(=O)N2CCN(C(=O)CSc3ccccc3F)CC2)c1	-
COc1ccc(-n2nnc3c(=O)n(CC(=O)Nc4cc(C)on4)cnc32)cc1	-
CC1CCCN(CCOc2ccc3ccccc3c2Br)C1 (stereo not given)	-
CCOC(Cn1ccc(=O)[nH]c1=O)OCC	-
CCCCCC1CCC(C(=O)N2CCOCC2)CC1 (stereo not given)	-
CC(=O)Oc1ccc(NC(=O)Cc2ccccc2)c(C(=O)O)c1	-
O=C(O)c1ncn(Cc2ccc(Br)cc2)c1C(=O)O	-
Cc1occc1C(=O)O/N=C(\N)c1ccccc1	7.1µM
Cc1ccc(C(=O)O/N=C(\N)c2ccccn2)c(C)c1	7.9µM
COc1ccc(C(=O)Nc2ncc3c(n2)CC(c2ccco2)CC3=O)cc1 (stereo not given)	-
O=C(COc1ccc(Cl)cc1Cl)Nc1ccccn1	14µM
Cc1ccc(N2C(=O)CC(C)(C)CC2=O)cc1Cl	-
O=C(COc1ccc(Cl)cc1Cl)NCC(=O)N/N=C/c1c[nH]c2ccccc12	-
O=S(=O)(NCCSc1ccccn1)c1ccc(Br)cc1	-
CS(=O)(=O)N(CC(=O)Nc1ccc(S(=O)(=O)N2CCOCC2)cc1)c1ccccc1Br	-
CCN(CC)S(=O)(=O)c1ccc(C)c(NC(=O)CN2CCN(C)CC2)c1	-
Cc1cccc2c1c1ccc3c(c1n2C)C(=O)C=CC3=O	-
CN(C)c1ccc(N=Nc2nc3ccccc3n2C)cc1	16µM
Nc1nc(-c2ccccc2)cn1N	-
CCN(CC)S(=O)(=O)c1ccc(OC)c(NC(=O)c2cc(C)on2)c1	-
C(=N\n1cnnc1)/c1ccccn1	-
CCOC(=S)SCC(=O)Nc1ncc(C)s1	-
Cc1cccc(NC(=O)COc2ccc(/C=C\c3[nH]c(=O)[nH]c(=O)c3[N+](=O)[O-])cc2)c1	-
SMILES	PKM2 inh
Cc1ccc(CCC(=O)Nc2nccs2)o1	-
CCOC(=O)C1(Cc2ccc(OC)cc2)CCN(C(=O)c2cncs2)CC1	-
COc1ccc(-c2cc3nc(C)cc(N)n3n2)cc1	14µM
Cc1nn(CC(=O)N/N=C/c2ccc3c(c2)OCO3)c(C)c1Br	-
COCCn1c(=O)[nH]c2cc(C(=O)N3CCN(c4cccc(C)c4C)CC3)ccc2c1=O	-
COC(=O)N1[C@H](C)C=C[C@]1(Cc1ccccc1)C(=O)NCc1ccc(C)o1	-
C=CCNC(=O)c1c2c(nc3ccccc13)-c1ccccc1CC2	-
O=C(Nc1ccc(NC(=S)NC(=O)c2cccs2)cc1)c1ccco1	-
O=CN/C=C/c1cc(O)ccc1O	10µM
COc1cc(CN2CCNC(=O)C2CC(=O)N(C)Cc2ncc[nH]2)cc(OC)c1 (stereo not given)	-
COc1ccc(/C=C/C(=O)c2ccccn2)cc1	16µM
O=C(COc1ccc(-c2nnco2)cc1)N1CCN(S(=O)(=O)c2ccccc2)CC1	-
CN(C)c1ccc(N/C=C/C(=O)c2ccco2)cc1	14µM
Cc1nc2ccc(S(=O)(=O)NCC(=O)N(C)Cc3ccco3)cc2s1	-
COc1ccc(C(=O)O/N=C(/C)c2cccs2)cc1	14µM
O=C(Cc1ccccc1)Nc1cccc(N2C(=O)C=CC2=O)c1	-
Cc1cc(C(=O)N2CCCC(C(=O)c3cc(F)ccc3F)C2)c(C)o1 (stereo not given)	-
O=C(Nc1ccccn1)c1onc2c1CCCC2	14µM
Cc1noc(C)c1S(=O)(=O)N1CCC(C(=O)Nc2ccccn2)CC1	-
O=C1NC(=S)S/C1=C1\Sc2ccccc2N1CCCS(=O)(=O)O	11µM
C/C=C\C=C\C(=O)Nc1cccc(C2=NOC3(C2)C[C@@H](C(N)=O)N(C(=O)C(c2ccccc2)c2ccccc2)C3)c1 (stereo not given in full)	-
CC(=O)c1cc2c(cc1NC(=O)CSc1nc3ccccc3[nH]1)OCO2	-
S=C(NC1CCCC1)N1CCN(C/C=C/c2ccccc2)CC1	-
CCOc1ccc(C(=O)Nc2cc(C)ccn2)cc1	14µM
CSc1ccc(S(=O)(=O)N2CCC(C(=O)NCc3ccco3)CC2)cc1	-
SMILES	PKM2 inh
O=C(c1cc(S(=O)(=O)N2CCOCC2)ccc1Cl)N1CCN(c2ccccn2)CC1	-
Cc1ccc(O)c(CNc2ccc(S(=O)(=O)Nc3nccs3)cc2)c1	-
Cn1ncc([N+](=O)[O-])c1C(=O)Nc1ccc(-c2ccccc2)cc1	-
CC(C)(C)NC(=O)C(c1ccncc1)N(Cc1ccc(F)cc1)C(=O)c1ccc(-c2ccccc2)[nH]1 (stereo not given)	-
O=[N+]([O-])c1ccc(OCc2cnc(Cl)s2)c([N+](=O)[O-])c1	-
Cc1csc(SCC(=O)N(C)c2c(N)n(Cc3ccccc3)c(=O)[nH]c2=O)n1	-
Cc1ccsc1C(=O)N/N=C/c1ccc2c(c1)OCO2	13µM
Cc1ccc(-c2nc(-c3ccccn3)no2)cc1	10µM
COC(=O)C1=CN(CC2CCCO2)C=C(C(=O)OC)C1c1cc(OC)c(OC)c(OC)c1 (stereo not given)	-
O=S(=O)(c1cccs1)N1CN(C2CCCCC2)c2nc3ccccc3nc21	-
Cc1ccc(S(=O)(=O)CCN2C=CC(C(F)(F)F)=NCC2)cc1	-
Cc1ccc(/C(N)=N/OC(=O)Cc2cccc3ccccc23)cc1	-
COc1ccc(-c2nnn(CC(=O)N(CCN3CCOCC3)C(C(=O)NC3CCCC3)c3ccco3)n2)cc1 (stereo not given)	-
C(=N\Nc1nc2ccccc2[nH]1)/c1ccccn1	14µM
Cc1occc1C(=O)N/N=C/c1ccc(N(C)C)cc1	14µM
COCCn1c(=S)[nH]c2ccc(N(C)C)cc2c1=O	-
Cc1ccc(CSC2=Nc3sccc3C3=NC(=O)CN23)cc1	-
